According to PubChem BioAssay (EPA / NIEHS):
Calls of active or inactive are those of the source. Rule for the calls: active = hit-call score of the fitted dose curve at least 0.9, where 1 is the maximum; inactive = score below 0.9.

Columns and labels:
[1] = read-out: Cyclin D1 (CCND1), CCND1 (gene 595); experiment: LTEA_HepaRG_CCND1: Life Technologies and Expression Analysis (LTEA) Assay for Cyclin D1 (CCND1) using HepaRG (AID 2283451); details: mRNA level, 48 h; actives raise or lower the signal;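 for AC50: TaqMan qRT-PCR transcript level normalised to ACTB GAPDH and POLR2A housekeeping genes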
Summary of the method: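 Human liver HepaRG line; 48 h dosing, 8 conc. ≤100 uM, 0.5% DMSO; TaqMan qRT-PCR mRNA, 3 housekeeping genes; bidirectional curve fit vs DMSO.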

[2] = read-out: catalase (CAT), CAT (gene 847); experiment: LTEA_HepaRG_CAT: Life Technologies and Expression Analysis (LTEA) Assay for catalase (CAT) using HepaRG (AID 2283452); details: mRNA level, 48 h; actives raise or lower the signal
Summary of the method: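 Expression of CAT was quantified by TaqMan qRT-PCR with ACTB/GAPDH/POLR2A normalization after 48 h chemical exposure of HepaRG. Eight-point half-log series, top 100 uM, in 0.5% DMSO; gain or loss fitted against vehicle.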

[3] = read-out: flavin-containing dimethylaniline monooxygenases 3 (FMO3), FMO3 (gene 2328); experiment: LTEA_HepaRG_FMO3: Life Technologies and Expression Analysis (LTEA) Assay for flavin-containing dimethylaniline monooxygenases 3 (FMO3) using HepaRG (AID 2283453); details: mRNA level, 48 h; actives raise or lower the signal
Summary of the method: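 Differentiated HepaRG cells in serum-free induction medium, exposed 48 h in duplicate to 8 half-log concentrations up to 100 uM in 0.5% DMSO. FMO3 mRNA by qRT-PCR, normalized to ACTB, GAPDH, POLR2A; bidirectional fit vs DMSO.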

[4] = read-out: Cytochrome P450 (CYP1A1), CYP1A1 (gene 1543); experiment: LTEA_HepaRG_CYP1A1: Life Technologies and Expression Analysis (LTEA) Assay for Cytochrome P450 (CYP1A1) using HepaRG (AID 2283454); details: mRNA level, 48 h; actives raise or lower the signal
Summary of the method: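 Induction of CYP1A1 mRNA in a human hepatic cell line was measured 48 h after dosing, with 1 mM phenobarbital as induction positive control and 0.5% DMSO vehicle as baseline for bidirectional curve fitting.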

[5] = read-out: CFLAR gene, CFLAR (gene 8837); experiment: LTEA_HepaRG_CFLAR: Life Technologies and Expression Analysis (LTEA) Assay for CFLAR gene using HepaRG (AID 2283455); details: mRNA level, 48 h; actives raise or lower the signal
Summary of the method: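 HepaRG, 48 h exposure, 8-pt conc-response (100 uM top, half-log), 0.5% DMSO vehicle, duplicates. CFLAR expression by qRT-PCR; ACTB/GAPDH/POLR2A normalization; gain or loss fit vs DMSO baseline.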

[6] = read-out: Forkhead box O1 (FOXO1), FOXO1 (gene 2308); experiment: LTEA_HepaRG_FOXO1: Life Technologies and Expression Analysis (LTEA) Assay for Forkhead box O1 (FOXO1) using HepaRG (AID 2283456); details: mRNA level, 48 h; actives raise or lower the signal
Summary of the method: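 Readout is FOXO1 transcript level by multiplexed qRT-PCR against three housekeeping genes, curve-fitted in both directions relative to 0.5% DMSO vehicle. Human HepaRG cultures received chemicals for 48 h, up to 100 uM in half-log steps.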

[7] = read-out: growth arrest and DNA damage 45 (GADD45A), GADD45A (gene 1647); experiment: LTEA_HepaRG_GADD45A: Life Technologies and Expression Analysis (LTEA) Assay for growth arrest and DNA damage 45 (GADD45A) using HepaRG (AID 2283458); details: mRNA level, 48 h; actives raise or lower the signal
Summary of the method: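 Differentiated HepaRG cells exposed 48 h in serum-free induction medium to 8 concentrations, top 100 uM in half-log steps, 0.5% DMSO. GADD45A mRNA quantified by qRT-PCR, normalized to ACTB, GAPDH and POLR2A; bidirectional fit versus DMSO.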

[8] = read-out: Forkhead box O3 (FOXO3), FOXO3 (gene 2309); experiment: LTEA_HepaRG_FOXO3: Life Technologies and Expression Analysis (LTEA) Assay for Forkhead box O3 (FOXO3) using HepaRG (AID 2283459); details: mRNA level, 48 h; actives raise or lower the signal
Summary of the method: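 HepaRG, 48 h post-dose; 8 conc., half-log from 100 uM, 0.5% DMSO, duplicates; serum-free induction medium. Readout: FOXO3 mRNA, TaqMan qRT-PCR, housekeeping-normalized. Bidirectional curve fit vs DMSO baseline.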

[9] = read-out: ABC Transporter (ABCB1), ABCB1 (gene 5243); experiment: LTEA_HepaRG_ABCB1: Life Technologies and Expression Analysis (LTEA) Assay for ABC Transporter (ABCB1) using HepaRG (AID 2283460); details: mRNA level, 48 h; actives raise or lower the signal
Summary of the method: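 Expression of ABCB1 was quantified by qRT-PCR against three housekeeping genes after human HepaRG cultures received test chemicals for 48 hours. Concentrations spanned eight half-log steps topping at 100 uM in 0.5% DMSO; gain or loss of signal was fitted relative to vehicle.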

[10] = read-out: ABC Transporter (ABCC3), ABCC3 (gene 8714); experiment: LTEA_HepaRG_ABCC3: Life Technologies and Expression Analysis (LTEA) Assay for ABC Transporter (ABCC3) using HepaRG (AID 2283462); details: mRNA level, 48 h; actives raise or lower the signal
Summary of the method: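 Differentiated HepaRG liver cells receive test chemicals at eight concentrations (max 100 uM) for 48 h. Expression of ABCC3 is quantified by qRT-PCR against ACTB, GAPDH and POLR2A, and activity is fitted in both directions against the DMSO control.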

[11] = read-out: ABC Transporter (ABCB11), ABCB11 (gene 8647); experiment: LTEA_HepaRG_ABCB11: Life Technologies and Expression Analysis (LTEA) Assay for ABC Transporter (ABCB11) using HepaRG (AID 2283463); details: mRNA level, 48 h; actives raise or lower the signal
Summary of the method: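 ABCB11 transcript levels are read by Fluidigm TaqMan qRT-PCR after 48 h chemical treatment of human HepaRG cells. Concentrations span 100 uM downward in half-log steps with 0.5% DMSO; gain or loss is fitted against DMSO controls.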

[12] = read-out: ABC Transporter (ABCC2), ABCC2 (gene 1244); experiment: LTEA_HepaRG_ABCC2: Life Technologies and Expression Analysis (LTEA) Assay for ABC Transporter (ABCC2) using HepaRG (AID 2283464); details: mRNA level, 48 h; actives raise or lower the signal
Summary of the method: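 Gene expression of ABCC2 was determined by qRT-PCR in HepaRG cells exposed 48 h to chemicals (highest 100 uM, half-log dilutions). Activity was fitted in both directions relative to 0.5% DMSO vehicle.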

[13] = read-out: Broad substrate specificity ATP-binding cassette transporter ABCG2 (Homo sapiens) (UniProt Q9UNQ0); experiment: LTEA_HepaRG_ABCG2: Life Technologies and Expression Analysis (LTEA) Assay for ABC Transporter (ABCG2) using HepaRG (AID 2283465); details: mRNA level, 48 h; actives raise or lower the signal
Summary of the method: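 Read-out is ABCG2 mRNA induction or loss quantified by qRT-PCR after 48 h chemical treatment of human HepaRG cells, normalized to three housekeeping genes. Concentrations reached 100 uM top in half-log steps; fitting was bidirectional against 0.5% DMSO.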

[14] = read-out: Peroxisomal acyl-coenzyme A oxidase 1 (ACOX1) gene, ACOX1 (gene 51); experiment: LTEA_HepaRG_ACOX1: Life Technologies and Expression Analysis (LTEA) Assay for Peroxisomal acyl-coenzyme A oxidase 1 (ACOX1) gene using HepaRG (AID 2283467); details: mRNA level, 48 h; actives raise or lower the signal
Summary of the method: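 Measured by qRT-PCR against three housekeeping genes: ACOX1 transcript change in human HepaRG cells after 48 h dosing. Concentrations ran up to 100 uM in half-log steps. Curves were fitted bidirectionally relative to 0.5% DMSO.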

[15] = read-out: Alkaline Phosphatase, Placental (ALPP) gene, ALPP (gene 250); experiment: LTEA_HepaRG_ALPP: Life Technologies and Expression Analysis (LTEA) Assay for Alkaline Phosphatase, Placental (ALPP) gene using HepaRG (AID 2283468); details: mRNA level, 48 h; actives raise or lower the signal
Summary of the method: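 Expression of ALPP was quantified by qRT-PCR against three housekeeping genes in human HepaRG cultures treated for 48 h with an eight-point concentration series up to 100 uM. Activity in either direction was fitted relative to 0.5% DMSO.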

[16] = read-out: Bcl-2 (BAD) gene, BAD (gene 572); experiment: LTEA_HepaRG_BAD: Life Technologies and Expression Analysis (LTEA) Assay for Bcl-2 (BAD) gene using HepaRG (AID 2283469); details: mRNA level, 48 h; actives raise or lower the signal
Summary of the method: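 BAD transcript change, measured by qRT-PCR against three housekeeping genes and fitted in both directions relative to 0.5% DMSO, after 48 h chemical treatment of human HepaRG liver cells at concentrations up to 100 uM.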

[17] = read-out: Bcl-2 (BAX) gene, BAX (gene 581); experiment: LTEA_HepaRG_BAX: Life Technologies and Expression Analysis (LTEA) Assay for Bcl-2 (BAX) gene using HepaRG (AID 2283470); details: mRNA level, 48 h; actives raise or lower the signal
Summary of the method: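 Differentiated HepaRG cells exposed 48 h in serum-free induction medium, eight half-log concentrations from 100 uM, in duplicate, 0.5% DMSO vehicle. BAX mRNA by TaqMan qRT-PCR, normalised to ACTB, GAPDH and POLR2A.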

[18] = read-out: growth arrest and DNA damage 45 (GADD45B), GADD45B (gene 4616); experiment: LTEA_HepaRG_GADD45B: Life Technologies and Expression Analysis (LTEA) Assay for growth arrest and DNA damage 45 (GADD45B) using HepaRG (AID 2283461); details: mRNA level, 48 h; actives raise or lower the signal
Summary of the method: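 Values are bidirectional concentration-response fits against 0.5% DMSO controls. Underlying data: qRT-PCR mRNA levels in human HepaRG liver cells treated 48 h in serum-free induction medium, eight concentrations topping at 100 uM.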

[19] = CEETOX_H295R_TESTO: CeeTox H295R High-throughput Steroidogenesis Assay for Testosterone (TESTO) (AID 2283457); details: actives raise or lower the signal
Summary of the method: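 Testosterone synthesis is assessed in human adrenocortical H295R cells after 48 h of chemical exposure, using HPLC-MS/MS of extracted medium. Activity is fitted in both directions against DMSO control.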

[20] = read-out: ATP-citrate lyase (ACLY), ACLY (gene 47); experiment: LTEA_HepaRG_ACLY: Life Technologies and Expression Analysis (LTEA) Assay for ATP-citrate lyase (ACLY) using HepaRG (AID 2283466); details: mRNA level, 48 h; actives raise or lower the signal
Summary of the method: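 HepaRG, 48 h exposure, 8-pt half-log dilutions (top 100 uM), 0.5% DMSO. Readout: ACLY mRNA, TaqMan qRT-PCR, housekeeping-normalized (ACTB/GAPDH/POLR2A). Bidirectional curve fit vs DMSO.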

Measured: AC50

Sequence of Broad substrate specificity ATP-binding cassette transporter ABCG2 (Homo sapiens) (Q9UNQ0 whole entry, looked up): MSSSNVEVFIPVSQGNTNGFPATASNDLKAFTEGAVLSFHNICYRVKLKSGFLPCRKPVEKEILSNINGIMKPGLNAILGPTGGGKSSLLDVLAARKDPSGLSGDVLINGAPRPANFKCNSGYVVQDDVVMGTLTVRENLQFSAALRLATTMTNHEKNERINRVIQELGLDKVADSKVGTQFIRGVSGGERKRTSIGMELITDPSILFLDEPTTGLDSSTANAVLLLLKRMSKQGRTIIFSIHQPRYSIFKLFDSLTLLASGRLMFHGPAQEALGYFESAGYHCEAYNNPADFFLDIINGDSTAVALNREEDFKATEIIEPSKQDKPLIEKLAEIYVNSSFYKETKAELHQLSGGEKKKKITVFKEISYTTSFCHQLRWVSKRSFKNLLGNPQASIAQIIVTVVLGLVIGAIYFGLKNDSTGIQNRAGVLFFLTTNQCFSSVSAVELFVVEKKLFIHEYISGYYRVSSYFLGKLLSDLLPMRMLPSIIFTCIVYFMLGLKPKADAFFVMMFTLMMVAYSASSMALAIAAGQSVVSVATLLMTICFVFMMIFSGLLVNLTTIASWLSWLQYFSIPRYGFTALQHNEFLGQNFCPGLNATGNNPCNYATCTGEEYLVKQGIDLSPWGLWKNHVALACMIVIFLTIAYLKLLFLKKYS

C=CC1(C)OC(=O)N(c2cc(Cl)cc(Cl)c2)C1=O (stereo not drawn)
active: [4] 24.6 µM | [9] 9.71 µM | [11] 38.3 µM | [13] 11.1 µM
not listed: [18] | [19] | [20]
inactive: all other assays above

COC(=O)c1ccccc1C(=O)OC
not listed: [6] | [19] | [20]
inactive: all other assays above

CCOC(=O)CC(SP(=S)(OC)OC)C(=O)OCC (stereo not drawn)
active: [4] 22.8 µM
not listed: [6] | [18] | [20]
inactive: all other assays above

CCNc1nc(Cl)nc(NCC)n1
active: [4] 21.4 µM
not listed: [6] | [19]
inactive: all other assays above

CCCC1COC(Cn2cncn2)(c2ccc(Cl)cc2Cl)O1 (stereo not drawn)
inactive: [19] | [8] | [9] | [16]
active: [1] 90.2 µM | [2] 37.2 µM | [3] 34.6 µM | [4] 40 µM | [5] 77.7 µM | [7] 67.2 µM | [10] 12.2 µM | [11] 36.9 µM | [12] 68.5 µM | [13] 22.2 µM | [14] 25.9 µM | [15] 25.6 µM | [17] 81 µM

Cc1ccc(-c2c(Cl)nc(C#N)n2S(=O)(=O)N(C)C)cc1
active: [2] 7.28 µM | [3] 19.5 µM | [4] 3.53 µM | [5] 7.21 µM | [7] 22.5 µM | [8] 3.64 µM | [18] 8.98 µM | [10] 7.3 µM | [11] 36.4 µM | [12] 4.39 µM | [14] 4.39 µM | [15] 50 µM | [16] 68.3 µM
inactive: [1] | [9] | [13] | [17]
